The source of these data is the supplement of paper PMC12350171.

Where a name gives a salt, the structure may show the parent alone. A number with no mark means an inactive call.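 The calls were made as follows: active = AUC significantly below DMSO controls by Student t-fit with adjusted P under 0.01; inactive = not significantly reduced.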

This test concerns Salmonella enterica typhimurium. The test is described as follows: growth AUC normalised to DMSO control (fraction of control); higher = less growth inhibition, active = hit call of the paper. Particulars: 20 µM. The procedure, abridged:
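After two anaerobic passages, pathogens were added at a starting OD578 of 0.01 to pre-reduced mGAM plates holding compound at 20 μM with 1% DMSO; hemin and NAD were supplemented for Haemophilus parainfluenzae. Sealed with breathable membranes, plates were read at OD578 hourly for 24 h, in three biological replicates. The trapezoidal rule, applied up to the exponential-to-stationary transition, gave the growth-curve AUC, which was normalised to DMSO controls on the same plate.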
For the compound `Cc1ccc(S(=O)(=O)NC(=O)NN2CC3CCCC3C2)cc1` (stereo not given) [Gliclazide], the “growth AUC normalised to DMSO control” value was 1.02.
To `O=c1[nH]cc(F)c(=O)[nH]1` [5-fluorouracil] belongs 0.842 (active); to `COC(=O)C1=C(C)NC(C)=C(C(=O)OC)C1c1ccccc1[N+](=O)[O-]` [Nifedipine], 1; to `COc1ccc(CN(CCN(C)C)c2ccccn2)cc1` [Pyrilamine maleate], 0.974.
Consider `Cc1c(Cl)cccc1Nc1ccccc1C(=O)O` [Tolfenamic acid], for which the “growth AUC normalised to DMSO control” value is 1.
To `C[C@@](Cc1ccc(O)c(O)c1)(NN)C(=O)O` [Carbidopa] belongs 0.994; to `CCN(CC)CCCC(C)Nc1ccnc2cc(Cl)ccc12` (stereo not given) [Chloroquine diphosphate], 0.997; to `c1ccc(-c2ccc(C(c3ccccc3)n3ccnc3)cc2)cc1` (stereo not given) [Bifonazole], 1.01.
For `C[C@H](CS)C(=O)N1CCC[C@H]1C(=O)O` [Captopril] the value was 1.01.
To `Nc1ccc(C(=O)NCC(=O)O)cc1` [Aminohippuric acid] belongs 1.03; to `CC(C(=O)O)c1ccc(N2Cc3ccccc3C2=O)cc1` (stereo not given) [Indoprofen], 0.992.
As for `CO[C@@]1(NC(=O)Cc2cccs2)C(=O)N2C(C(=O)O)=C(COC(N)=O)CS[C@@H]21` [Cefoxitin sodium salt], the “growth AUC normalised to DMSO control” value was 0.00626 (active).
To `CN1CCN(CCCN2c3ccccc3Sc3ccc(C(F)(F)F)cc32)CC1` [Trifluoperazine dihydrochloride] belongs 1.03; to `CN(C)CCOc1ccc(/C(=C(/CCCl)c2ccccc2)c2ccccc2)cc1` [Toremifene], 1.01.
For `O=C1Nc2ccc(Cl)cc2[C@@](C#CC2CC2)(C(F)(F)F)O1` [Efavirenz] the value was 0.997; for `CO[C@@H]1[C@@H](O[C@@H]2O[C@H](C)[C@@H](O[C@H]3C[C@@](C)(O)[C@@H](OC(=O)CC(C)C)[C@H](C)O3)[C@H](N(C)C)[C@H]2O)[C@@H](CC=O)C[C@@H](C)[C@@H](O)/C=C/C=C/C[C@@H](C)OC(=O)C[C@H]1OC(C)=O` [Josamycin], 0.937 (active).
Consider `O=C(NCCNCC(O)COc1ccc(O)cc1)N1CCOCC1` (stereo not given) [Xamoterol hemifumarate], for which the “growth AUC normalised to DMSO control” value was 0.969.
Turning to `CCN(CC)CCCC(C)Nc1c2ccc(Cl)cc2nc2ccc(OC)cc12` (stereo not given) [Quinacrine dihydrochloride hydrate], the “growth AUC normalised to DMSO control” value is 0.957.
With `C[C@H]1C[C@H]2[C@@H]3CCC4=CC(=O)C=C[C@]4(C)[C@@]3(F)[C@@H](O)C[C@]2(C)[C@@]1(O)C(=O)CO` [Betamethasone], the “growth AUC normalised to DMSO control” value is 0.985.
As to `CCCCC(CC)CNC(=N)NC(=N)NCCCCCCNC(=N)NC(=N)NCC(CC)CCCC` (stereo not given) [Alexidine dihydrochloride], the “growth AUC normalised to DMSO control” value was 0.981.
Take `COc1ccc(C(=O)NCc2cccnc2)cc1C(=O)NCc1cccnc1` [Picotamide monohydrate]: the “growth AUC normalised to DMSO control” value is 0.989.
For `C[C@@H](c1ncncc1F)[C@](O)(Cn1cncn1)c1ccc(F)cc1F` [Voriconazole], the “growth AUC normalised to DMSO control” value is 0.984.
For `NCC[C@H](O)C(=O)N[C@@H]1C[C@H](N)[C@@H](O[C@H]2O[C@H](CN)[C@@H](O)[C@H](O)[C@H]2O)[C@H](O)[C@H]1O[C@H]1O[C@H](CO)[C@@H](O)[C@H](N)[C@H]1O` [Amikacin hydrate] the value was 0.922 (active); for `CO[C@H]1/C=C/O[C@@]2(C)Oc3c(C)c(O)c4c(O)c(c(/C=N/N5CCN(C)CC5)c(O)c4c3C2=O)NC(=O)/C(C)=C\C=C\[C@H](C)[C@H](O)[C@@H](C)[C@@H](O)[C@@H](C)[C@H](OC(C)=O)[C@@H]1C` [Rifampicin], 0.23 (active); for `CC(C)NCC(O)COc1cccc2[nH]ccc12` (stereo not given) [Pindolol], 1.01.
To `NCCCC[C@H](N[C@@H](CCc1ccccc1)C(=O)O)C(=O)N1CCC[C@H]1C(=O)O` [Lisinopril] belongs 1.01; to `Cc1cccc(Nc2ccccc2C(=O)O)c1C` [Mefenamic acid], 1; to `CN(C)CCC(c1ccccc1)c1ccccn1` (stereo not given) [Pheniramine maleate], 0.996.
For `COc1cc(-c2ccc(=O)[nH]n2)ccc1OC(F)F` [Zardaverine] the value was 0.99.
In the case of `CCOc1ccc2c(c1)C(C)=CC(C)(C)N2` [Ethoxyquin], the “growth AUC normalised to DMSO control” value was 0.998.
